The values below come from PubChem BioAssay (NCATS).

Structures are written as SMILES. Results filed as inconclusive are left out. The source made the active and inactive calls. Unless noted, the call rests on the fitted dose curve; in most records, active means well fitted curve in the direction sought with a large enough effect; inconclusive means small, poorly fitted or top-dose-only effect, or another doubt; inactive means no such curve, though single readings can be large; an effect the other way counts as inactive or inconclusive.

The nature of experiment [1]: MultiTox-Fluor Cytotoxicity Assay - LYMP1-001 - Dead Cells (AID 946). Further: potency means the concentration at half of the fitted maximal effect. A digest of the protocol:
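Cytotoxicity as increased dead-cell protease fluorescence (bis-AAF-R110, 485/520 nm), read 60 min after MultiTox-Fluor reagent. Human lymphoblastoid line exposed 16 h; Hill-fitted AC50, with DMSO as 0% and 15 uM tetraoctylammonium bromide as 100%.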

Experiment [2] in a line: Cell Viability - LYMP1-002 - Assay at 16 hr (AID 948).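 Further: 0% = DMSO alone and full effect = 92 µM tetraoctylammonium bromide.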 The essentials:
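Human lymphoblastoid cells (LYMP1-002), 2500/well, were preincubated 5 hr at 37 C, then exposed to compounds for 16 hr at 37 C in complete medium. Cellular ATP was read by CellTiter-Glo luminescence after 30 min at room temperature; AC50 from Hill fits.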

A short description of experiment [3]: MultiTox-Fluor Cytotoxicity Assay - LYMP1-002 - Dead Cells (AID 960). Further: potency means the concentration at half of the fitted maximal effect; nearly all actives have a fitted effect of over 60% in size. The essentials: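 Cells were plated, rested 5 hr, then treated with compound dilution series for 16 hr at 37 C. After adding substrate reagent and 60 min at room temperature, dead-cell protease fluorescence gave concentration-response curves fitted by the Hill equation.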
Experiment [4] can be described thus: Cell Viability - LYMP1-003 - Assay at 24 hr (AID 963).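 Further: plate controls were DMSO only for no effect and tetraoctylammonium bromide positive control for full effect.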 The essentials: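 Cytotoxicity is scored as a concentration-dependent fall in ATP-linked luciferase signal in human lymphoblastoid LYMP1-003 cells treated 24 hr at 37 C in complete culture medium.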
A short description of experiment [5]: Cell Viability - LYMP1-003 - Assay at 40 hr (AID 964). Further: on the % scale 0 is the no-effect control and ±100 the full control effect; nearly all actives have a fitted effect of over 60% in size. A digest of the protocol: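 Luminescent ATP signal (CellTiter-Glo) served as the viability read-out after 40 hr compound treatment of human lymphoblastoid LYMP1-003 cells at 37 C. Decreases in ATP were fitted with the Hill equation to give AC50.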
Experiment [6] can be described thus: Cell Viability - LYMP2-005 (AID 967).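 Further: plate controls were DMSO only for no effect and 92 µM tetraoctylammonium bromide control for full effect.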 The essentials: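 CellTiter-Glo luminescence (cellular ATP) read-out; LYMP2-005 lymphoblastoid cells, 2500/well, 5 h pre-incubation, then 24 h compound exposure at 37 C in complete medium. Tetraoctylammonium bromide positive control; AC50 by standard Hill fit.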
Experiment [7] can be described thus: Cell Viability - LYMP2-015 (AID 971).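 Further: 0% = DMSO only and full effect = 92 µM tetraoctylammonium bromide; nearly all actives have a fitted effect of over 55% in size.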 The essentials:
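Cells are seeded at 2500 per well and incubated 5 hr at 37 C. Compounds are added across a concentration series for 24 hr at 37 C. CellTiter-Glo is added, and luminescence is read after 30 min at room temperature.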

A short description of experiment [8]: Cell Viability - LYMP2-023 (AID 975).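 Further: plate controls were DMSO only for no effect and 92 µM tetraoctylammonium bromide control for full effect; nearly all actives have a fitted effect of over 55% in size.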 A digest of the protocol:
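Steps: seed 2500 human lymphoblastoid cells per well, incubate 5 hr at 37 C, add compound for 24 hr at 37 C, add CellTiter-Glo, hold 30 min at room temperature, read luminescence. AC50 derived by Hill modelling.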

Experiment [9] can be described thus: Cell Viability - LYMP2-025 (AID 976).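 Further: plate controls were DMSO only for no effect and tetraoctylammonium bromide control for full effect.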 A digest of the protocol:
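Acute cytotoxicity is scored as a concentration-dependent fall in intracellular ATP, measured by luciferase luminescence, in human lymphoblastoid LYMP2-025 cells exposed to compound for 24 hours at 37 C. AC50 values come from standard Hill fits.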

Experiment [10] can be described thus: Cell Viability - LYMP2-002 (AID 977).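 Further: plate controls were DMSO only for no effect and 92 µM tetraoctylammonium bromide for full effect.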 A digest of the protocol:
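Human lymphoblastoid cells, 2500/well, complete medium; 5 h 37 C settle; compound 24 h 37 C; CellTiter-Glo, 30 min RT; luminescence. Decrease in ATP = cytotoxicity; AC50 via Hill equation.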

A short description of experiment [11]: Cell Viability - LYMP2-014 (AID 983).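 Further: plate controls were DMSO only for no effect and 92 µM tetraoctylammonium bromide for full effect; nearly all actives have a fitted effect of over 50% in size.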 A digest of the protocol:
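Cells are plated at 2500/well and left 5 hr at 37 C. Compounds are added across a concentration range and incubated 24 hr at 37 C in complete medium. CellTiter-Glo is added, and luminescence is read after 30 min at room temperature.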

The nature of experiment [12]: Cell Viability - LYMP1-002 - Assay at 24 hr (AID 993). Further: on the % scale 0 is the no-effect control and ±100 the full control effect. The essentials: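 Acute toxicity is measured as concentration-dependent loss of cellular ATP in a human lymphoblastoid line (Coriell LYMP1-002) after 24 h treatment in complete medium. ATP is quantified by luciferase luminescence and AC50 derived by Hill modelling.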
Experiment [13] in a line: Cell Viability - LYMP1-002 - Assay at 40 hr (AID 994).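 Further: 0% = DMSO only and full inhibition = 92 µM tetraoctylammonium bromide; nearly all actives have a fitted effect of over 60% in size.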 A digest of the protocol: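 Cells are plated at 2500 per well and rested 5 hr at 37 C. Compounds are added and incubated 40 hr at 37 C. CellTiter-Glo reagent is added for 30 min at room temperature before luminescence is read.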
The nature of experiment [14]: qHTS for differential inhibitors of proliferation of Plasmodium falciparum line 7G8 (AID 1815;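 further: potency means the concentration at half of the fitted maximal effect; parasite growth measured after three days of incubation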). (In qHTS, concentration-response curves come from the screen itself.)
Experiment [15] is described as follows: qHTS for differential inhibitors of proliferation of Plasmodium falciparum line GB4 (AID 1816).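 Further: potency means the concentration at half of the fitted maximal effect; parasite growth measured after 72 h incubation.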 Conditions: Potency: Plasmodium falciparum GB4 proliferation inhibition.
Experiment [16] can be described thus: qHTS for differential inhibitors of proliferation of Plasmodium falciparum line 3D7 (AID 1876). Further: potency means the concentration at half of the fitted maximal effect.
The nature of experiment [17]: qHTS for differential inhibitors of proliferation of Plasmodium falciparum line D10 (AID 1877).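 Further: potency means the concentration at half of the fitted maximal effect; parasites grown with compound for 72 h before DNA staining.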
The nature of experiment [18]: qHTS for differential inhibitors of proliferation of Plasmodium falciparum line W2 (AID 1883).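 Further: potency means the concentration at half of the fitted maximal effect; parasites grown with compound for 72 h before lysis and staining.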 To be noted: Potency: Plasmodium falciparum W2 proliferation inhibition.
Experiment [19] can be described thus: qHTS for differential inhibitors of proliferation of Plasmodium falciparum line HB3 (AID 1886).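 Further: potency means the concentration at half of the fitted maximal effect; parasites grown with compound for 72 h before SYBR Green readout.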 To be noted: Potency: Plasmodium falciparum HB3 proliferation inhibition.
Experiment [20] in a line: Validation screen for small molecules that induce genotoxicity in human embryonic kidney (HEK293T) cells expressing luciferase-tagged ELG1 (AID 493106). Further: 0% is about no effect. A digest of the protocol: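 Cells were dispensed at 2,000 per well, then 23 nL compound or DMSO was pinned in. After 16 hr at 37 °C and 5% CO2, ONE-Glo reagent was added. Luciferase activity was measured following 30 min at room temperature.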

Experiment [21] addresses Ubiquitin carboxyl-terminal hydrolase 1 (Homo sapiens) (UniProt O94782). As to the kind of experiment: Inhibitors of USP1/UAF1: Pilot qHTS (AID 504865).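 Further: rhodamine fluorescence freed from ubiquitin-rhodamine substrate followed over time; top concentration of the series differs between compounds; on the % scale 0 is the no-effect control and ±100 the full control effect; nearly all actives have a fitted effect of over 35% in size.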 A digest of the protocol: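 USP1/UAF1 complex (1nM) preincubated with compound 15 min at room temperature, then Ub-Rho substrate (150nM final) added. Fluorescence read kinetically at 480/540 nm, 6 reads every 60 seconds. Buffer: 50mM HEPES pH 7.8, 0.5mM EDTA, 0.1 mg/ml BSA, 1mM TCEP, 0.01% Tween-20.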

Experiment [22] has as its target Estrogen receptor (Homo sapiens) (UniProt P03372). Kind of experiment: qHTS assay for small molecule antagonists of estrogen receptor alpha signaling (AID 588513; active means well fitted curve in the direction sought with a large enough effect in the signal ratio, with a control signal flat, not every such curve was filed as active; the % refers to the signal ratio; further: on the % scale 0 is the no-effect control and ±100 the full control effect). The essentials: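 ER-alpha-UAS-bla GripTite HEK 293 cells in medium with 2% charcoal/dextran-treated FBS were preincubated 4 h at 37 C, dosed with compound (1:2 titration), stimulated with 0.5nM 17-beta-estradiol for 18 h, then read by CCF4 beta-lactamase fluorescence.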

Experiment [23] has as its target Peroxisome proliferator-activated receptor gamma (Homo sapiens) (UniProt P37231). As to the kind of experiment: qHTS assay for small molecule antagonists of peroxisome proliferator-activated receptor gamma signaling (AID 588537; active means well fitted inhibition curve with a large enough effect in the signal ratio, with a control signal flat, not every such curve was filed as active; the % refers to the signal ratio;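 further: reporter cells co-stimulated with 50 nM rosiglitazone agonist during compound treatment; % of control where 0% means no effect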). The essentials: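 Fluorescence at 460 and 530 nm (405 nm excitation) reported beta-lactamase cleavage of CCF4 after 2 h room-temperature loading. HEK293 reporter cells in 1% charcoal/dextran-treated FBS had received compound and rosiglitazone for 16 h.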

The target of experiment [24] is Vitamin D3 receptor (Homo sapiens) (UniProt P11473). As to the kind of experiment: qHTS assay for small molecule antagonists of vitamin D receptor signaling (AID 588541; calls by dose curve;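 further: receptor activated by calcitriol during compound treatment; on the % scale 0 is the no-effect control and ±100 the full control effect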). A digest of the protocol:
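VDR-UAS-bla HEK293T cells in 2% charcoal-stripped FBS were stimulated with 1-alpha,25-dihydroxyvitamin D3 (3 nM final) plus compound for 16 h at 37 C. The beta-lactamase CCF4 readout was normalized to 50 nM agonist and DMSO, and Hill fits gave IC50.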

The nature of experiment [25]: qHTS assay for small molecule antagonists of retinoid X receptor alpha signaling (AID 588546; active means well fitted inhibition curve with a large enough effect in the signal ratio, with a control signal flat, not every such curve was filed as active; the % refers to the signal ratio; further: potency means the concentration at half of the fitted maximal effect). To be noted: HEK293T RXRa-UAS-bla, beta-lactamase ratio, antagonist mode; measured here: W530 green channel, cytotoxicity proxy. The essentials:
(§1)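 Beta-lactamase reporter inhibition, read as CCF4 fluorescence ratio (ex 405, em 460/530 nm) after 2 h at RT. HEK293T UAS-bla cells, 2500/well, were stimulated with 9-cis-RA at 500 or 100 nM final alongside test compound for 18 h at 37 C.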

Experiment [26] has as its target Retinoic acid receptor RXR-alpha (Homo sapiens) (UniProt P19793). The experiment is described as above. To be noted: HEK293T RXRa-UAS-bla, beta-lactamase ratio, antagonist mode. The essentials:
as §1

Experiment [27] addresses Thyroid hormone receptor beta (Homo sapiens) (UniProt P10828). Kind of experiment: qHTS assay for small molecule antagonists of thyroid hormone receptor beta signaling (AID 588547; active means well fitted inhibition curve with a large enough effect in the signal ratio, with a control signal flat, not every such curve was filed as active; the % refers to the signal ratio;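 further: cells stimulated with 0.4 nM T3 agonist during compound exposure; on the % scale 0 is the no-effect control and ±100 the full control effect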). To be noted: TR-UAS-bla HEK293, beta-lactamase ratio, antagonist mode, 18 h. The essentials: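 TR-UAS-bla GripTite HEK293 cells in 2% charcoal/dextran FBS medium; compounds 0.59 nM to 92 uM with T3 at 0.4nM final, 18 h at 37 C. Beta-lactamase read by CCF4 fluorescence (460/530 nm); Hill fits gave IC50 and efficacy.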

The nature of experiment [28]: qHTS assay for small molecule agonists of the antioxidant response element (ARE) signaling pathway (AID 651741; active means well fitted activation curve with a large enough effect in the signal ratio; the % refers to the signal ratio; further: potency means the concentration at half of the fitted maximal effect). A digest of the protocol: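 Stably integrated ARE-beta-lactamase reporter HepG2 cells; 16 h compound incubation, 37 C; LiveBLAzer FRET substrate 2 h at room temperature; fluorescence intensity.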
Experiment [29] is described as follows: qHTS assay for small molecule disruptors of the mitochondrial membrane potential - 1 hr assay (AID 651754; calls by dose curve; further: potency means the concentration at half of the fitted maximal effect; nearly all actives have a fitted effect of over 35% in size). A digest of the protocol:
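Loss of mitochondrial potential shifts the cationic dye from red mitochondrial aggregates to green cytoplasmic monomers. Cells (HepG2) are treated with compound for 1 hr before a 30 min dye incubation at 37C.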

The nature of experiment [30]: qHTS assay to identify small molecules that stimulate interleukin-8 (IL-8) secretion (AID 651758; active means well fitted activation curve with a large enough effect in the signal ratio; the % refers to the signal ratio; further: 0% is about no effect). A digest of the protocol:
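Compounds are added to THP-1 cells (2000 per well) and left 16 hrs at 37 C. A labeled anti-IL-8 antibody pair is then added, and IL-8 secretion is measured by time-resolved FRET after 1-3 hrs at room temperature.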

The target in experiment [31] is Arylsulfatase A (Homo sapiens) (UniProt P15289). Kind of experiment: qHTS screen for enhancers of Arylsulfatase A (ASA1): LOPAC Validation Assay (AID 720538). Further: 0% is about no effect. A digest of the protocol:
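SV40-transformed skin fibroblasts from an MLD patient (ASA-I179S) were treated with compounds for 48h at 37 degree C, then lysed with 0.5mM pNCS final substrate for 14h at room temperature; NaOH stop, fluorescence read (Ex=525 nm; Em=598 nm).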

Experiment [32] can be described thus: qHTS profiling of the MIPE4 collection as inhibitors of Plasmodium falciparum (3D7) proliferation (AID 743344; call rule not given here;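 further: scaled between DMSO vehicle wells and 0.29 µM artemisinin as full inhibition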). To be noted: P. falciparum 3D7 in erythrocytes, SYBR Green DNA fluorescence, 72 h; at 28.5 µM (top of the series) unless noted. The essentials: (§2)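 Parasite DNA was quantified by SYBR Green I fluorescence (ex 485, em 535 nm) after overnight lysis in saponin/Triton buffer at room temperature. Cultures at 0.3% parasitemia and 2.5% hematocrit were first exposed to compound for 72 h at 37 C; signals were normalised to artemisinin (0.29 uM) and vehicle wells.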

The nature of experiment [33]: qHTS profiling of the MIPE4 collection as inhibitors of Plasmodium falciparum (DD2) proliferation (AID 743345; call rule not given here). To be noted: P. falciparum Dd2 in erythrocytes, SYBR Green DNA, 72 h; at 28.5 µM (top of the series) unless noted. A digest of the protocol:
as §2

The nature of experiment [34]: qHTS profiling of the MIPE4 collection as inhibitors of Plasmodium falciparum (DD2) proliferation (Rep 2) (AID 743346; call rule not given here). To be noted: P. falciparum Dd2 in erythrocytes, SYBR Green DNA, 72 h; at 28.5 µM (top of the series) unless noted. The essentials: as §2
A short description of experiment [35]: Confirmatory qHTS to identify inhibitors of SARS-CoV-2 cell entry (AID 1645844; calls by dose curve; further: potency means the concentration at half of the fitted maximal effect; nearly all actives have a fitted effect of over 45% in size). The essentials: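 HEK293-ACE2, overnight seeding; cpd 1 h, 37C/5% CO2; + SARS-CoV-2-S MLV PP (Wuhan-Hu-1, ΔC19); 48 h; Bright-Glo luminescence. Data normalised to S PP and bald PP wells.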

Chain of Ubiquitin carboxyl-terminal hydrolase 1 (Homo sapiens) (O94782 whole entry, looked up): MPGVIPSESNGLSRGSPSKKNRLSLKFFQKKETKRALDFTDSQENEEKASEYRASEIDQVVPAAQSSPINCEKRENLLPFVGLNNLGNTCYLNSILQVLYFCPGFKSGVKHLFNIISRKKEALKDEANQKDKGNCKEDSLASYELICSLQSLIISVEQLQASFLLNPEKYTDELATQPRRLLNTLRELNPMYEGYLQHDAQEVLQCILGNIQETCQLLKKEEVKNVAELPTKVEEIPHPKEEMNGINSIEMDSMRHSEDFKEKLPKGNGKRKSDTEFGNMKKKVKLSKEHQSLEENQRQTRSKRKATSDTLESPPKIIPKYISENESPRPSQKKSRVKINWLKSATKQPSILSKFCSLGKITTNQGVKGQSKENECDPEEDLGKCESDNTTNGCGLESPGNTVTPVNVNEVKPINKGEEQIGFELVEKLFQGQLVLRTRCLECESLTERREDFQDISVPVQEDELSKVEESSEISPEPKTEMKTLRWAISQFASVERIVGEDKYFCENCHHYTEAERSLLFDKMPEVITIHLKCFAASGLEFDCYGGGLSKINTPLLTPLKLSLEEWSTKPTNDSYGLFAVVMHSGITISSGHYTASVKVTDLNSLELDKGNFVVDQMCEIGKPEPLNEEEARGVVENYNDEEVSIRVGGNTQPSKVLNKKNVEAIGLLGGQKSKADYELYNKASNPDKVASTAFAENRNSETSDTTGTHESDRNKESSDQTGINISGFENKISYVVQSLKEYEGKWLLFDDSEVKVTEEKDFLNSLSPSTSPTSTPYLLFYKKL
Chain of Peroxisome proliferator-activated receptor gamma (Homo sapiens) (P37231 whole entry, looked up): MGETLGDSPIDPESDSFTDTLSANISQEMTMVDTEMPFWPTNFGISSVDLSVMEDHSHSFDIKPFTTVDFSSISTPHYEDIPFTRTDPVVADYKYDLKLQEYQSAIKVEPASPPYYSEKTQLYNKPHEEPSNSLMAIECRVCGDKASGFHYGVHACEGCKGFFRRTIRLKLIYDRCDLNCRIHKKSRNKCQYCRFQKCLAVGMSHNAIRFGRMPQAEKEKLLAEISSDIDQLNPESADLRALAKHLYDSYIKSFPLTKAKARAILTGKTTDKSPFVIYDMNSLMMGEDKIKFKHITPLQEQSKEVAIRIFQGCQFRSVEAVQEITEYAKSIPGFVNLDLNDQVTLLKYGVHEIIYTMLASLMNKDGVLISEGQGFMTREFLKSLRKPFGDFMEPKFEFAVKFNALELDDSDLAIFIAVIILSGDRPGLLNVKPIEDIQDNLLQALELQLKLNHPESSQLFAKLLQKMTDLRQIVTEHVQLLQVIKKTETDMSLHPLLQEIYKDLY
Chain of Arylsulfatase A (Homo sapiens) (P15289 whole entry, looked up): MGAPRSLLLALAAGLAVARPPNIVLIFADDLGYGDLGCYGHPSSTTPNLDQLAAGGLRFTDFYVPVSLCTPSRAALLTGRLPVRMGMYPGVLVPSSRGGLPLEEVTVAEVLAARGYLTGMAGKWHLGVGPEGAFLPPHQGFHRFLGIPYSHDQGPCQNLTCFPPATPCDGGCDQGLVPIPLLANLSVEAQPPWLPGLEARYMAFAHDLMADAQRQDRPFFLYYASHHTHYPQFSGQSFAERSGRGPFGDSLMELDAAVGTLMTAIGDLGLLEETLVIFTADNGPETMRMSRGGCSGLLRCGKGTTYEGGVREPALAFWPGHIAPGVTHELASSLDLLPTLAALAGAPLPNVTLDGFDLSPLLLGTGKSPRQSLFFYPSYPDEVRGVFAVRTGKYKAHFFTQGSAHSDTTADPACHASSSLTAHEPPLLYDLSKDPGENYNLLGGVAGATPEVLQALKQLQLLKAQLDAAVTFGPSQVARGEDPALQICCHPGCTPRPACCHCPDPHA
Chain of Estrogen receptor (Homo sapiens) (P03372 whole entry, looked up): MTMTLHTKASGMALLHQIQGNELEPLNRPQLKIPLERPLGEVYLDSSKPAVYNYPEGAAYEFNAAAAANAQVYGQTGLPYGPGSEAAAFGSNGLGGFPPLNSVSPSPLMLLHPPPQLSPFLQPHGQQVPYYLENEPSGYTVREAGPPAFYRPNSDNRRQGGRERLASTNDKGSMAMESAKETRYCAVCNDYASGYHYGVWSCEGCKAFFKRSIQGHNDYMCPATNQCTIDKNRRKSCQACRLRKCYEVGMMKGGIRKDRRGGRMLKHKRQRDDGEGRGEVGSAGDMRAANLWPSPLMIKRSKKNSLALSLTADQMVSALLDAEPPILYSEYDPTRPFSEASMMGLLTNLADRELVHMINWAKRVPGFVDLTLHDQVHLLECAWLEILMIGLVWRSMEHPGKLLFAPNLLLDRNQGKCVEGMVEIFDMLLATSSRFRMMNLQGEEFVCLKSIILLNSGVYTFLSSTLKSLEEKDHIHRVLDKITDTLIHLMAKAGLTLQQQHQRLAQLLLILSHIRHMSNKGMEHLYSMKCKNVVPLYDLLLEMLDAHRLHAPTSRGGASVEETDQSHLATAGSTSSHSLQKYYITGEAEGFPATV
Chain of Thyroid hormone receptor beta (Homo sapiens) (P10828 whole entry, looked up): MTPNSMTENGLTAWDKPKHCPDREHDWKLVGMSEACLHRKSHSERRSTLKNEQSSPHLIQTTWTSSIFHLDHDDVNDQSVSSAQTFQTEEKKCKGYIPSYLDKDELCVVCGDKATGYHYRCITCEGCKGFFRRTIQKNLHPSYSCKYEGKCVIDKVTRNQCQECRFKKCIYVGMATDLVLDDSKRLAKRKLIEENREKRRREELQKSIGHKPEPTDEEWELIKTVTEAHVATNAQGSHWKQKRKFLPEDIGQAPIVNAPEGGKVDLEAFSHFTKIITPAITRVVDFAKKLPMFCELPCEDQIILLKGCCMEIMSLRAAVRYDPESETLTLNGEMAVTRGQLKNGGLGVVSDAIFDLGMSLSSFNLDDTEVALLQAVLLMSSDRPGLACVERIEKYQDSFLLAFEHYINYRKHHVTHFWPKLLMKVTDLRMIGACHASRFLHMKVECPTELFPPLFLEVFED
Chain of Retinoic acid receptor RXR-alpha (Homo sapiens) (P19793 whole entry, looked up): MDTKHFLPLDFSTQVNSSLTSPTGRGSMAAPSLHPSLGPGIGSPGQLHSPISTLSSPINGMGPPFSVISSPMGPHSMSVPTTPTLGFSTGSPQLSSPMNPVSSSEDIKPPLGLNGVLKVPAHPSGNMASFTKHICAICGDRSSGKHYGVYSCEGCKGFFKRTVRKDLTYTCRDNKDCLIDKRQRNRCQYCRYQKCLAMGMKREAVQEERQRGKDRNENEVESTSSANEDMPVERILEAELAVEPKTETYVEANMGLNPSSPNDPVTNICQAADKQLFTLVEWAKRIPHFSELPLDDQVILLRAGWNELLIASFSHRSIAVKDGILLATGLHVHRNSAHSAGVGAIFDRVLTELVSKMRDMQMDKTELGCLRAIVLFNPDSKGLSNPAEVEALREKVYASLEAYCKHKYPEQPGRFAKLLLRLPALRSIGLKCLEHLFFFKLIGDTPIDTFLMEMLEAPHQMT
Chain of Vitamin D3 receptor (Homo sapiens) (P11473 whole entry, looked up): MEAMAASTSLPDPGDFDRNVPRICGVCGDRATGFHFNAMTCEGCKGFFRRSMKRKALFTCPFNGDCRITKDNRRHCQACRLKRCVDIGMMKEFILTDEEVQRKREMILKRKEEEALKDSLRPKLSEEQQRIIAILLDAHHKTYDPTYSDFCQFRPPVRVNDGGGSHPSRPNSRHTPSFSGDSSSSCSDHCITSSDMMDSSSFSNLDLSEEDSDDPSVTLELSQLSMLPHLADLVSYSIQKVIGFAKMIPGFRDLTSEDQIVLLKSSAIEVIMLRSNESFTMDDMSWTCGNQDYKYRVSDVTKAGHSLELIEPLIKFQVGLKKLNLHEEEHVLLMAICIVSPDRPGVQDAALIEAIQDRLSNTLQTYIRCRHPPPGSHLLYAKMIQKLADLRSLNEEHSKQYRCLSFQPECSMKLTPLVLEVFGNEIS

Take `CC(=O)[C@H]1CC[C@H]2[C@@H]3CCC4=CC(=O)CC[C@]4(C)[C@H]3CC[C@]12C`: the Potency in [1] is 50.1 µM (active); in [3], 10 µM (active); in [14], 8.91 µM (active); in experiment [15], 12.6 µM (active); in [16], 11.2 µM (active); in experiment [17], 12.6 µM (active). In addition, the Potency was 7.94 µM (active) in [18]; 8.91 µM (active) in [19]; 35.5 µM (active) in experiment [26]; 37.6 µM (active) in experiment [28]; 11.9 µM (active) in [29]; 24.1 µM (active) in experiment [35]. For the same compound, the outcome in [2], in experiment [4], in [6], in experiment [7], in experiment [8] and in [9] was inactive. For the same compound, the compound was classed as inactive in experiment [10], in experiment [11], in [12], in [20] and in [24]. The Potency result in [5], in experiment [13], in [21], in experiment [22], in experiment [23] and in experiment [30] was “inactive” each time. Besides, the Potency result in experiment [31] was “inactive”. Also, the max response in experiment [25] is 1.42%. Further, the activity change % (negative = inhibition) in [27] was -26.1% (inactive). This compound also registered a parasite growth, % of DMSO control in experiment [32] of 38.5%. This compound also gave a parasite growth remaining, % of DMSO control (lower = more inhibition) in experiment [33] of 85%. In experiment [34], this compound yielded a parasite growth, % of control (lower = inhibition) of 30.4%.

For `N#CC(c1ccc(Cl)cc1)c1c(Cl)cc(-n2ncc(=O)[nH]c2=O)cc1Cl` (stereo unspecified), in [35], the Potency is 0.0136 µM (active).
